Measurements from ChEMBL document CHEMBL1961873, “Compounds: GSK PKIS; Assays: Nanosyn kinase panel” (2012).

Legend:
[1] = target: High affinity nerve growth factor receptor (Homo sapiens) (UniProt P04629); settings: at 1 µM;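 further: each value is the mean percent inhibition of TRKA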
[2] = target: BDNF/NT-3 growth factors receptor (Homo sapiens) (UniProt Q16620); settings: at 0.1 µM
[3] = target: BDNF/NT-3 growth factors receptor (Homo sapiens) (UniProt Q16620); settings: at 1 µM
[4] = target: NT-3 growth factor receptor (Homo sapiens) (UniProt Q16288); settings: at 0.1 µM
NT-3 growth factor receptor (Homo sapiens), sequence (Q16288 32-839 limits assumed): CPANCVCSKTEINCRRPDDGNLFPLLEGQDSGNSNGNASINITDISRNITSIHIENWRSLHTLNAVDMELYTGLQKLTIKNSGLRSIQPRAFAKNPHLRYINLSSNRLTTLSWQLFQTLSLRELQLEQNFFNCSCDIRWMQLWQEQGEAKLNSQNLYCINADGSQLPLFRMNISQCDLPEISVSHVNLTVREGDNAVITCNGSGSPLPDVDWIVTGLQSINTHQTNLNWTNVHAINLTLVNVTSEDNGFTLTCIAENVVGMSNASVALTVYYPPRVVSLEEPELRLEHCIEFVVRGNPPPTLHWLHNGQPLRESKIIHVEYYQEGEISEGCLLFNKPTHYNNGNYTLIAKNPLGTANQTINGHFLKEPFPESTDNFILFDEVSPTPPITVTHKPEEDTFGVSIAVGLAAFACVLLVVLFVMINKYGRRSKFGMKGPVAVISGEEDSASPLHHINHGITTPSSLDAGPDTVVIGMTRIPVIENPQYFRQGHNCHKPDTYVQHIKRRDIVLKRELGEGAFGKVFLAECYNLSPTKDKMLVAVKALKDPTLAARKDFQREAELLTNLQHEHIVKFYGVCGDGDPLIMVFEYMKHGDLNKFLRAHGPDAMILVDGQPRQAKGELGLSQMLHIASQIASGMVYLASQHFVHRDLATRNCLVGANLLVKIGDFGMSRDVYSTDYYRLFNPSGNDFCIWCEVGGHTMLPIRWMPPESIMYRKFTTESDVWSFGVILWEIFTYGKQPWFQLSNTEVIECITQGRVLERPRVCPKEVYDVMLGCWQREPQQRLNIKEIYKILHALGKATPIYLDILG

[5] = target: NT-3 growth factor receptor (Homo sapiens) (UniProt Q16288); settings: at 1 µM
[6] = target: T1, Tyrosine-protein kinase TXK (Homo sapiens) (UniProt P42681); settings: at 0.1 µM
T1 sequence (whole entry): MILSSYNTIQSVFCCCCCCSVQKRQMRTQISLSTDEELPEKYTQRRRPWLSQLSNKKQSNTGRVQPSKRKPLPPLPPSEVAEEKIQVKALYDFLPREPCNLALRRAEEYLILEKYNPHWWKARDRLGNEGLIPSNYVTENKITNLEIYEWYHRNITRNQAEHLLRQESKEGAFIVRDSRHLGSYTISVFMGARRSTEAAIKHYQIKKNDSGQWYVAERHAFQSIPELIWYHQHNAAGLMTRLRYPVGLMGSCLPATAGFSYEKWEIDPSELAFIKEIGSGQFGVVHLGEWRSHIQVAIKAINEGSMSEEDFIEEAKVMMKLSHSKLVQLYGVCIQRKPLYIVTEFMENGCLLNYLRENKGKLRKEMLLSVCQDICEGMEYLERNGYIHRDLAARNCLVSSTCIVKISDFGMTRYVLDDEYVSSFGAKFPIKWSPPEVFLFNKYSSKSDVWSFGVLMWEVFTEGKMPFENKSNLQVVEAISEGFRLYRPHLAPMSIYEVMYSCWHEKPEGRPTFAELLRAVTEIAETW

[7] = target: T1, Tyrosine-protein kinase TXK (Homo sapiens); settings: at 1 µM
[8] = target: Non-receptor tyrosine-protein kinase TYK2 (Homo sapiens) (UniProt P29597); settings: at 0.1 µM;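 further: each value is a mean of the inhibition readings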
Non-receptor tyrosine-protein kinase TYK2 (Homo sapiens), sequence (P29597 whole entry): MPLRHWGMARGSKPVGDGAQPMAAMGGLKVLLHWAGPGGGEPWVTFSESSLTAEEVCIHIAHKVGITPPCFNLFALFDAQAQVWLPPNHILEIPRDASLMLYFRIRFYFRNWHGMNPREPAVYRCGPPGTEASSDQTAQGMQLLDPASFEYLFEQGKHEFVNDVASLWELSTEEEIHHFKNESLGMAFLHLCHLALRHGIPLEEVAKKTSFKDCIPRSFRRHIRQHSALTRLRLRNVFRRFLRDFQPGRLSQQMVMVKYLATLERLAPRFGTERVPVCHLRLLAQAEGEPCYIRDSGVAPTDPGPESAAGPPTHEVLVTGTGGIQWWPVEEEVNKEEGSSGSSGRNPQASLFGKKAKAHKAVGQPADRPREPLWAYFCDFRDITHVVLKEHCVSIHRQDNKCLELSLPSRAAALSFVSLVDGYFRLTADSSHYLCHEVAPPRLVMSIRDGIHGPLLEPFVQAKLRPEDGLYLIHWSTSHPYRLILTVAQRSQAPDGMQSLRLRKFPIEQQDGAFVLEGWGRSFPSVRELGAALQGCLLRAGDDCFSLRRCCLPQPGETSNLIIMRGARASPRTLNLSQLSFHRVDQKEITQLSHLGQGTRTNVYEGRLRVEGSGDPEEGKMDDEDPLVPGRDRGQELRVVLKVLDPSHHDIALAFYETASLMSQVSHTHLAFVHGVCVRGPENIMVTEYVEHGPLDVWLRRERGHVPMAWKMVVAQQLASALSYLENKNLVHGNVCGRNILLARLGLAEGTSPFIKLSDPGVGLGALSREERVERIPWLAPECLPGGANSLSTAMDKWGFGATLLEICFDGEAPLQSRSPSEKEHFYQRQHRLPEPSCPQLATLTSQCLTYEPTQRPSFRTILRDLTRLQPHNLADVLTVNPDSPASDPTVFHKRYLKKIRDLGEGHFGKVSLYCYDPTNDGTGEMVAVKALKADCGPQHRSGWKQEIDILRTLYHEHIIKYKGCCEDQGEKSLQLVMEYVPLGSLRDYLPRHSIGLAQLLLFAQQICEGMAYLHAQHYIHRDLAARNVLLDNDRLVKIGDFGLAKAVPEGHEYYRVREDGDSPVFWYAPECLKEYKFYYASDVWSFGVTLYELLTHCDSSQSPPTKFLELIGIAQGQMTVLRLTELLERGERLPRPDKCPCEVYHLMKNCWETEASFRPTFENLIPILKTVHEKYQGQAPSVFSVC

[9] = target: T2, Dual specificity protein kinase TTK (Homo sapiens) (UniProt P33981); settings: at 1 µM;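 further: reported figures are mean TTK inhibition at 1 µM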
T2 sequence (whole entry): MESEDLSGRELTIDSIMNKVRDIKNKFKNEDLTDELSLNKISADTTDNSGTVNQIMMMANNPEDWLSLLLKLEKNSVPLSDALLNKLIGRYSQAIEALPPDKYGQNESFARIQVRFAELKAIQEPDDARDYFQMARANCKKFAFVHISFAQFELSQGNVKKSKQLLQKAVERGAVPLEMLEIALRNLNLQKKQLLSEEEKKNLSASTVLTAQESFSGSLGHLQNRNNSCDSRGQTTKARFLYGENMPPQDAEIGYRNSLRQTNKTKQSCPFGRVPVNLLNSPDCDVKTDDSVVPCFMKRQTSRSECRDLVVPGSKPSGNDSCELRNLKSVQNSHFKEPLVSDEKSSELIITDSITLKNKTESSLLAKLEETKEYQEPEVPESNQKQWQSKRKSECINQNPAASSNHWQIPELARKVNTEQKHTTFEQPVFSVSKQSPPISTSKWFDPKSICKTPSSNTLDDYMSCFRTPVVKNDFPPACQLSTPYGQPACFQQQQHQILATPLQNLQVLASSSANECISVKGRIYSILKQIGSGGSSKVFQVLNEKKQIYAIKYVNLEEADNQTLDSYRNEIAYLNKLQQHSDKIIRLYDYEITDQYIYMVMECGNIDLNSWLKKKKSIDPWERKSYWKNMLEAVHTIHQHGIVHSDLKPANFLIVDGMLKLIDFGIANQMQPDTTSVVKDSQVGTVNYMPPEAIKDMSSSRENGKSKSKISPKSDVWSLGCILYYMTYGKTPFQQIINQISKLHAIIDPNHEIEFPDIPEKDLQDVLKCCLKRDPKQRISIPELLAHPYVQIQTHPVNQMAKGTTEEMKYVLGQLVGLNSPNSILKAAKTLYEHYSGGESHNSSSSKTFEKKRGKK

[10] = target: T3, Aurora kinase A (Homo sapiens) (UniProt O14965); settings: at 0.1 µM
T3 sequence (whole entry): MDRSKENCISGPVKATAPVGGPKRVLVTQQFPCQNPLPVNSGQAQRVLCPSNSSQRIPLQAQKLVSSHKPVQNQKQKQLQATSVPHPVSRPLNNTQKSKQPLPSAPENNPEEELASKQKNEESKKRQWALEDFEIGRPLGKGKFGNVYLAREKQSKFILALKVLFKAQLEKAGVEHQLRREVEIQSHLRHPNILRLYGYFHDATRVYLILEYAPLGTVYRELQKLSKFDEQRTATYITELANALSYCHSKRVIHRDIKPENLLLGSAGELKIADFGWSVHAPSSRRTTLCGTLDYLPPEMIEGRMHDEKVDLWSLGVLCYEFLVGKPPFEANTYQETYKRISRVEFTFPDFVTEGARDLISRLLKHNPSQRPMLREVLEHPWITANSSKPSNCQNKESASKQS

[11] = target: T3, Aurora kinase A (Homo sapiens); settings: at 1 µM
[12] = target: Aurora kinase B (Homo sapiens) (UniProt Q96GD4); settings: at 0.1 µM
[13] = target: Aurora kinase B (Homo sapiens) (UniProt Q96GD4); settings: at 1 µM
[14] = target: T4, Aurora kinase C (Homo sapiens) (UniProt Q9UQB9); settings: at 0.1 µM
T4 sequence (whole entry): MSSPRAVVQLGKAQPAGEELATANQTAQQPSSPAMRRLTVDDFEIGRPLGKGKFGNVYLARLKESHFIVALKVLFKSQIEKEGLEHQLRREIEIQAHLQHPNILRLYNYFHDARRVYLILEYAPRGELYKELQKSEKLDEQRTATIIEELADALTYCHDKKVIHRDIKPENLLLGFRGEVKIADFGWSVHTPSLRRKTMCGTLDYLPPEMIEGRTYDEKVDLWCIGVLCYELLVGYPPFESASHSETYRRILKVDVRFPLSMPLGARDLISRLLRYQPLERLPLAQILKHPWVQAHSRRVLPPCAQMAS

[15] = target: T4, Aurora kinase C (Homo sapiens); settings: at 1 µM
[16] = target: Serine/threonine-protein kinase 10 (Homo sapiens) (UniProt O94804); settings: at 0.1 µM
Serine/threonine-protein kinase 10 (Homo sapiens), sequence (O94804 whole entry, looked up): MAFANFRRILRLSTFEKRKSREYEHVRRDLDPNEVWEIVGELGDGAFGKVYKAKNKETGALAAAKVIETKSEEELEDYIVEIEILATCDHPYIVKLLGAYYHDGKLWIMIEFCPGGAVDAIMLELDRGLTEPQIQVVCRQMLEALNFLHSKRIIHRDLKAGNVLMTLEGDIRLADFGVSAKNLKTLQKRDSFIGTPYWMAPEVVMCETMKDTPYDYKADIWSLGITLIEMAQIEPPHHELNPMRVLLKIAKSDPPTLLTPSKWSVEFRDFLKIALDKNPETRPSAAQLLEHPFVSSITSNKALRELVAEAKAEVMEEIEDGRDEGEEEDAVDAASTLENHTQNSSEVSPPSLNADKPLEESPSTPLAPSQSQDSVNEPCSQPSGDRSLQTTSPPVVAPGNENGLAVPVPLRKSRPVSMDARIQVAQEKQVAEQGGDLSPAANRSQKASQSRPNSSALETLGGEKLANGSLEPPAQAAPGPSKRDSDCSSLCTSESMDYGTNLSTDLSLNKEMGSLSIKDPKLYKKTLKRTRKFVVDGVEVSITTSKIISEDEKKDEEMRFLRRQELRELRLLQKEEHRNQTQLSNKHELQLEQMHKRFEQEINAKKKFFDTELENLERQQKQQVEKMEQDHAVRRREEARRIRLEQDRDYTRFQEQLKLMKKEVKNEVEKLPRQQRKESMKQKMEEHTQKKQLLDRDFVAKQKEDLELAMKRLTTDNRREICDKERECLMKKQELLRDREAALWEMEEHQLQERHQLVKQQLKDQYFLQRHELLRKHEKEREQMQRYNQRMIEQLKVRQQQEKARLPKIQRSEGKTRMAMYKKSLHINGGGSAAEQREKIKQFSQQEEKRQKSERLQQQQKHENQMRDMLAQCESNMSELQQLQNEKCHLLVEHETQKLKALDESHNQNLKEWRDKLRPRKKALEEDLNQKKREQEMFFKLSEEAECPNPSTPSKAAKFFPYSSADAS

[17] = target: Serine/threonine-protein kinase 10 (Homo sapiens) (UniProt O94804); settings: at 1 µM
[18] = target: T5, Mitogen-activated protein kinase kinase kinase kinase 2 (Homo sapiens) (UniProt Q12851); settings: at 0.1 µM
T5 sequence (whole entry): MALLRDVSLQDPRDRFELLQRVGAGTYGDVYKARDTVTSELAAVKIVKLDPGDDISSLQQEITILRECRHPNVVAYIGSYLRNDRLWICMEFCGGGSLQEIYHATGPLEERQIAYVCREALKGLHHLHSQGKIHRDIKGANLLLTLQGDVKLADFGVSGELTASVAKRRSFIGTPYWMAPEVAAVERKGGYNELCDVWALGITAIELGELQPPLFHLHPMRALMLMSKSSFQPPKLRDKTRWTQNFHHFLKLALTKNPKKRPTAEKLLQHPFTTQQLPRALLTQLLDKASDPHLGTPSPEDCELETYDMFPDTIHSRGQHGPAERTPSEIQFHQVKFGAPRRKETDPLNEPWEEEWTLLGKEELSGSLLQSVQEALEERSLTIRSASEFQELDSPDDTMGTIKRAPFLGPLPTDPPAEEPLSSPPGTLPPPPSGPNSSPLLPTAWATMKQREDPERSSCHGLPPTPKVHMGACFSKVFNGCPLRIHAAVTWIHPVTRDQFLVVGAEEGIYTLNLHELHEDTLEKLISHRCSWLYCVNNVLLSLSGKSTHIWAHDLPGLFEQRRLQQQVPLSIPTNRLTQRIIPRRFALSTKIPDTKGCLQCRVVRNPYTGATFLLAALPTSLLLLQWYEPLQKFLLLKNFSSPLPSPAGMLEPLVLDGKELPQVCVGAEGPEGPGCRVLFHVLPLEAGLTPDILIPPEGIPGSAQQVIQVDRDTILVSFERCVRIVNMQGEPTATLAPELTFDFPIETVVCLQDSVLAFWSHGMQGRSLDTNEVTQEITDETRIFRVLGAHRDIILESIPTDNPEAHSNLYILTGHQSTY

[19] = target: T5, Mitogen-activated protein kinase kinase kinase kinase 2 (Homo sapiens); settings: at 1 µM
[20] = target: Mitogen-activated protein kinase kinase kinase kinase 4 (Homo sapiens) (UniProt O95819); settings: at 0.1 µM
Mitogen-activated protein kinase kinase kinase kinase 4 (Homo sapiens), sequence (O95819 2-1239 limits assumed): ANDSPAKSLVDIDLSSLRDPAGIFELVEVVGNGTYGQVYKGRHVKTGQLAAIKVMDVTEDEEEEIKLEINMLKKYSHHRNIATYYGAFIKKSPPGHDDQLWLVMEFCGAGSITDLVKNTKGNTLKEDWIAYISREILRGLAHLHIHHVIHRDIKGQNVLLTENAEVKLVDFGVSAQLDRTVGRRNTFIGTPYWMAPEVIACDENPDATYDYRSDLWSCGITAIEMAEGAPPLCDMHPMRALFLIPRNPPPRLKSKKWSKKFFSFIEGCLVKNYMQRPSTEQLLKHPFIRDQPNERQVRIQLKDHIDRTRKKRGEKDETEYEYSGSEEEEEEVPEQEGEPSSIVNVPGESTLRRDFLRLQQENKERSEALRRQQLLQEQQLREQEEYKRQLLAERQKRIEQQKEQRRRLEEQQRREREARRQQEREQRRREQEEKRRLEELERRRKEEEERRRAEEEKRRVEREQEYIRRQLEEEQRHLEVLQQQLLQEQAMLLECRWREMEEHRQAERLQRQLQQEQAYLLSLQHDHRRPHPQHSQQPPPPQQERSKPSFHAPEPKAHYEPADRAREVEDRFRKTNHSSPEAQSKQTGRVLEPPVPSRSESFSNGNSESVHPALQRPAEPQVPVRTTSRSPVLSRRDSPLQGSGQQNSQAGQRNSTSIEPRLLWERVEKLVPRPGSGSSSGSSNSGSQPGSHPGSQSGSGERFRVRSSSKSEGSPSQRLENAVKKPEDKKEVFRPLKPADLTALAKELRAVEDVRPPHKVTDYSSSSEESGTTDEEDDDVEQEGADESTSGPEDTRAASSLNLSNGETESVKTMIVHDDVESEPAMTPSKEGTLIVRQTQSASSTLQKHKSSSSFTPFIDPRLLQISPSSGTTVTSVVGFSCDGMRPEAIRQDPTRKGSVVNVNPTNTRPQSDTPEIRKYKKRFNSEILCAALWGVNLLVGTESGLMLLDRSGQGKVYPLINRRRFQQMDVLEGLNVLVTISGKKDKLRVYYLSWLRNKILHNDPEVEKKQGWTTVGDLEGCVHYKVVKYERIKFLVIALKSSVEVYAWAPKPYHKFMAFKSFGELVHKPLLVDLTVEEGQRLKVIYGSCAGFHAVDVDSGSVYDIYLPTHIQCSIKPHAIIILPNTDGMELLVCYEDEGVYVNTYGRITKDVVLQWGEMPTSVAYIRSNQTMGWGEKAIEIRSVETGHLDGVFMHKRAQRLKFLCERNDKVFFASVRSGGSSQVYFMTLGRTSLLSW

BDNF/NT-3 growth factors receptor (Homo sapiens), sequence (Q16620 32-822 limits assumed): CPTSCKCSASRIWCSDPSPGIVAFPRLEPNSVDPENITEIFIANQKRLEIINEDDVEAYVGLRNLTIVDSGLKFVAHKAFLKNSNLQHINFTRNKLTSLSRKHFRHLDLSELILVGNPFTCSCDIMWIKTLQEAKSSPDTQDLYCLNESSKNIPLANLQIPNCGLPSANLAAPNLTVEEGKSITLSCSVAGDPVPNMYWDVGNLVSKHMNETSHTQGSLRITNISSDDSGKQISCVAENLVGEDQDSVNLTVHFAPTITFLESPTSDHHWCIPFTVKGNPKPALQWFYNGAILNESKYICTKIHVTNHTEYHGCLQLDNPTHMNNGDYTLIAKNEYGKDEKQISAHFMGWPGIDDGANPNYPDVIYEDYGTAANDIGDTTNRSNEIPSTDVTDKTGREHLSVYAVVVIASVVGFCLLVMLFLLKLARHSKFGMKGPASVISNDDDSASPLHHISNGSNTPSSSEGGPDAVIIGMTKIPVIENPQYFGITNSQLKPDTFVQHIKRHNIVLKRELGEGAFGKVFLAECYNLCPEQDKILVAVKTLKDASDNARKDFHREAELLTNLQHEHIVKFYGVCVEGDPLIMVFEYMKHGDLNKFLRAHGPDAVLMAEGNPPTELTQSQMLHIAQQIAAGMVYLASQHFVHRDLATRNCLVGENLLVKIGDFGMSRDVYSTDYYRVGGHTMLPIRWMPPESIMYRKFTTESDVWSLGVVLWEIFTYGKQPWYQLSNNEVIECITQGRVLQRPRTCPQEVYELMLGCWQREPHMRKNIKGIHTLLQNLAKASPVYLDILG

Compound | inhibition [1] [%] | inhibition [2] [%] | inhibition [3] [%] | inhibition [4] [%] | inhibition [5] [%] | inhibition [6] [%] | inhibition [7] [%] | inhibition [8] [%] | inhibition [9] [%] | inhibition [10] [%] | inhibition [11] [%] | inhibition [12] [%] | inhibition [13] [%] | inhibition [14] [%] | inhibition [15] [%] | inhibition [16] [%] | inhibition [17] [%] | inhibition [18] [%] | inhibition [19] [%] | inhibition [20] [%]
CS(=O)(=O)CCNCc1ccc(-c2ccc3ncnc(Nc4ccc(OCc5ccccc5)cc4)c3c2)o1 | 2.55 | 2.66 | 4.99 | 3.88 | 5.1 | 0.48 | 3.39 | -1.78 | 7.19 | 3.51 | 7.7 | 4.74 | 10 | 2.17 | 7.65 | 5.66 | 7.82 | 0.28 | 1.58 | 3.5
CCS(=O)(=O)c1ccc(OC)c(Nc2ncc(-c3cccc(C(C)=O)c3)o2)c1 | 9.16 | 4.28 | 20.5 | 4.38 | 29.4 | 13 | 50.5 | -3.16 | 8.55 | 2.45 | 15.3 | 3.08 | 6.28 | 4.6 | -0.45 | 6.16 | 9.95 | -0.26 | 3.22 | 3.37
COc1ccc2ncn(-c3cc(O[C@H](C)c4ccccc4C(F)(F)F)c(C(N)=O)s3)c2c1 | 2.53 | -0.31 | 4.65 | 0.4 | 5.65 | 1.46 | 2.56 | 0.28 | 5.58 | -0.03 | 5.59 | 1.15 | 7.77 | -1.97 | -0.3 | 35.2 | 80.7 | 0.64 | 4.67 | 0.55
COc1cc(N2CCN(C(C)C)CC2)ccc1Nc1nc(Nc2cccc(F)c2C(=O)O)c2cc[nH]c2n1 | 0.85 | 3.78 | 6.6 | 2.64 | 4.58 | 1.98 | 3.5 | -3.16 | 77.3 | 3.47 | 6.46 | 4.82 | 5.02 | 0.7 | -0.44 | 5.69 | 9.11 | 0.91 | 3.18 | 7.43
Fc1ccc(Nc2nccc(-c3c(-c4ccc(C(F)(F)F)cc4)nn4ncccc34)n2)cc1F | 1.59 | 2.27 | 2.56 | 3.55 | 2.83 | 2.95 | 4.27 | -3.95 | 8.25 | 3.59 | 14.1 | 4.71 | 4.62 | 2.92 | 12.9 | 3.37 | 0.68 | 0.94 | 1.77 | 5.44
CC1(C)CC(n2cnc(-c3ccc(F)cc3)c2-c2ccnc(N)n2)CC(C)(C)N1 | 0.77 | 1.16 | 2.03 | 0.21 | 2.79 | 0.09 | 0.75 | 1 | 1.53 | -0.03 | 4.57 | 3.04 | -0.43 | -0.39 | -1.87 | 1.32 | 6.74 | 1.36 | 2.09 | 2.07
CC1=C(C(=O)Nc2ccc3[nH]ncc3c2)C(c2ccc(F)cc2)N=C(c2ccc(C(F)(F)F)nc2)N1 (stereo not given) | 4.07 | 1.02 | 1.46 | 2.88 | 3.8 | 3.02 | 4.16 | -0.65 | -4.56 | 4.97 | 51 | 3.38 | 16.9 | 3.47 | 21.3 | 0.31 | 2.22 | 1.59 | 2.35 | 2.89
CCCNc1cccc(-n2ncc3c(N/N=C/c4ccncc4)ncnc32)c1 | 7.34 | 5.18 | 33.9 | 4.23 | 36.8 | 2.17 | 8.54 | -0.85 | 15.7 | 9.48 | 70.7 | 14.3 | 43.8 | 17 | 58.5 | 6.3 | 28.4 | 1.16 | 3.57 | 9.69
Cc1c2ccc(N(C)c3ccnc(Nc4cccc(S(N)(=O)=O)c4)n3)cc2nn1C | 7.91 | 4.05 | 9.82 | 4.05 | 11.1 | 20.5 | 59.4 | -3.68 | 29.9 | 11.7 | 72.2 | 12.5 | 54.2 | 15.8 | 81.6 | 23.4 | 64.4 | 7.77 | 41 | 11.1
COC(=O)Nc1nc2ccc(Oc3ccc(NC(=O)Nc4cc(C(F)(F)F)ccc4F)cc3)cc2s1 | 81.5 | 24.9 | 61 | 25.7 | 88.5 | 1.96 | 2.35 | -0.09 | 9.84 | 1.12 | 7.02 | 5.4 | 30.8 | 9.05 | 50.4 | 24.5 | 55.4 | 10.7 | 28.6 | 2.18
COc1ccc(Nc2ncc(-c3ccccc3)o2)cc1OC | 14.1 | 2.88 | 27.1 | 2.7 | 27.1 | 4.28 | 17.8 | 0.66 | 1.06 | 9.76 | 75.4 | 8.72 | 51.1 | 10.2 | 82.2 | -1.08 | 11.2 | 3.92 | 14.3 | 8.63
NS(=O)(=O)c1ccc(N/N=C2\C(=O)Nc3cccc(CCc4ccncc4)c32)cc1 | 19.1 | 17 | 45.4 | 17.3 | 41.9 | 2.92 | 8.22 | -0.26 | 38.7 | 28.1 | 20.6 | 3.64 | 7.9 | 5 | 8.21 | -0.95 | 0.03 | 1.75 | 3.46 | 4.39
O=C(O[C@H]1CN[C@H](C#Cc2cc3ncnc(Nc4ccc5c(ccn5Cc5cc(F)ccc5F)c4)c3s2)C1)N1CCOCC1 | 0.61 | 1.99 | 3.22 | 2.18 | 2.92 | 3.8 | 5.25 | -1.85 | 9.66 | 4.5 | 9.24 | 5.02 | 8.88 | 1.44 | 9.49 | 8.09 | 7.76 | 1.18 | 2.82 | 5.04
